TRb-SRC2 inh: inhibitors of human thyroid hormone receptor beta-SRC2 interaction; Potency, µM (top dose mostly 106 µM), for the others: top-dose activity change, negative = inhibition, usual class: inhibitors; AID 1469; P10828; 0.065% of 280,000 active; TRbeta-SRC2 peptide binding, fluorescence polarization; receptor liganded with 1 µM T3;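 note: plate controls were bound peptide for no effect and peptide without receptor for full effect; nearly all actives have a fitted effect of over 50% in size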
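Fluorescence polarization of 20 nM Texas Red SRC2 peptide with 0.6 uM human TRb ligand-binding domain, in Tris buffer with 1uM T3 and 5% DMSO. Incubated 5 hr ambient; normalized to unbound and bound controls.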
Tau fibril ThT: inhibitors of human tau fibril formation, thioflavin T binding; P10636; recombinant tau K18 P301L, heparin-induced fibrillization, ThT fluorescence; Potency, µM (highest dose often 57.4 µM), without a hit: top-dose activity, negative = inhibition, usual class: inhibitors; 2.1% of 270,000 active; AID 1460; note: nearly all actives have a fitted effect of over 55% in size
Target sequence (P10636 561-689 P618L limits assumed): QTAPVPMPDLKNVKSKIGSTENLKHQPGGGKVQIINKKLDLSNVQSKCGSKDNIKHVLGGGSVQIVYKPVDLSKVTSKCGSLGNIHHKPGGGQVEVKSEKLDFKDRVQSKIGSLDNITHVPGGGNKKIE
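Recombinant human tau K18 fragment […] carrying P301L, 15 uM unlabeled plus 0.24 uM Alexa 594-labeled, was fibrillized with 20 uM heparin in 100 mM sodium acetate pH 7 for 6 hr at 37 C; 30 uM ThT fluorescence read after 1 hr.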
Tau fluor cs: counter-screen for tau fibril formation inhibitors; tau K18 P301L Alexa594 fluorescence, heparin fibrillization; Potency, µM (top dose mostly 57.7 µM), inactives show at the highest dose activity change, negative = decrease; 0.93% of 280,000 active; AID 1463; note: nearly all actives have a fitted effect of over 55% in size
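Human K18 P301L tau (15 uM unlabeled plus 0.24 uM Alexa 594-labeled, final) in 100 mM sodium acetate pH 7 was mixed with compound and 20 uM heparin and incubated 6 hr at 37 C.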
GoLoco inh red: RGS12 GoLoco-Gai1 interaction inhibition; P63096; Gai1:RGS12 GoLoco peptide FP, rhodamine, 10 min; 0.44% of 230,000 active; Potency, µM (doses to about 61.6 µM), for the others: top-dose activity, negative = inhibition, actives largely listed as inhibitors; AID 880; active = well fitted inhibition curve with a large enough effect, not every such curve was filed as active; inactive = no such curve, though single readings can be large or run the other way; note: nearly all actives have a fitted effect of over 30% in size
Target sequence (P63096 whole entry, looked up): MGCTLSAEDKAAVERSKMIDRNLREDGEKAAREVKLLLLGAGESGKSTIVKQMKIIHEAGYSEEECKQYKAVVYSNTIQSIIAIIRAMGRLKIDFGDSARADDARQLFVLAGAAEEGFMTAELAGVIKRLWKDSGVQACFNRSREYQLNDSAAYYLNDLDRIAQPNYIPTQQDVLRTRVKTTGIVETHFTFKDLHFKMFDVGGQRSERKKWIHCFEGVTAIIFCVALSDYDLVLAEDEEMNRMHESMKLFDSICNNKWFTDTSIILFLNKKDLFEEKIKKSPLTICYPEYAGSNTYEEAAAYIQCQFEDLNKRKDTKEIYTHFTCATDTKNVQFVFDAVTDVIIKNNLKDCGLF
Tau FP inhib: tau fibrillization inhibition (FP); AID 1468; P10636; Potency, µM (doses to about 57.7 µM), without a hit: at the top dose activity, negative = inhibition, most hits filed as inhibitors; K18 P301L tau heparin fibrillization, Alexa594 FP, 6 h; 0.39% of 280,000 active; note: nearly all actives have a fitted effect of over 55% in size
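Heparin (20 uM) drove fibril formation of recombinant tau K18 P301L, 15 uM unlabeled with 0.24 uM Alexa 594 label, for 6 hr at 37 C in 100 mM sodium acetate pH 7. Fluorescence polarization (555/632 nm) read 1 hr after 30 uM ThT.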
TexasRed fluor: alters Texas Red total fluorescence, flagging assay interference. TRb/SRC2 Texas Red total fluorescence interference. Potency, µM (series often up to 106 µM), for inactives: at the highest dose fluorescence change, negative = quenching. AID 1479. 0.29% of 280,000 active; active = well fitted curve in either direction with a large enough effect; inconclusive = small, poorly fitted or top-dose-only effect
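Human TRb ligand-binding domain at 0.6 uM with 20 nM Texas Red SRC2 peptide in Tris buffer containing 1 uM T3 and 5% DMSO, incubated with compound 5 h at ambient temperature. Total fluorescence (555/632 nm) calculated as parallel + 2 × perpendicular.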
Starred values were filed as active, the others as inactive; [ ] = dose if it differs, or a comment. Sampled rows, rich in hits. Any-hit rate of the full collection: about 3.1%. Unless noted, calls come from the whole dose curve; as a rule, active = well fitted curve in the direction sought with a large enough effect; inconclusive = small, poorly fitted or top-dose-only effect, or another doubt; inactive = no such curve, though single readings can be large; an effect the other way counts as inactive or inconclusive. Unless noted, % is set by controls: 0 for no effect and ±100 for the full control effect; potency is the fitted concentration of half-maximal effect.

How did CN(CC(=O)O)c1ccc(S(=O)(=O)N2CCOCC2)cc1[N+](=O)[O-] do in these assays?
TRb-SRC2 inh: -7.6%; Tau fibril ThT: -6.6%; Tau fluor cs: -5.3%; GoLoco inh red: -11.1%; Tau FP inhib: -9.7%; TexasRed fluor: 0.3%

What do the screens show for `COc1ccc(-c2noc(N3CCC(C(=O)N4CCN(c5ccccc5F)CC4)CC3)n2)cc1`?
TRb-SRC2 inh: inconclusive; Tau fibril ThT: inconclusive; Tau fluor cs: -9.8%; Tau FP inhib: inconclusive; TexasRed fluor: 56.2µM*[quencher]

What do the screens show for `CCN1C(=O)/C(=C/C=C2\N(CC)c3cc(S(=O)(=O)N(C)C)ccc3N2c2ccccc2)SC1=S`?
TRb-SRC2 inh: 5.9%; Tau fibril ThT: inconclusive; Tau fluor cs: inconclusive; GoLoco inh red: -119.7%; Tau FP inhib: inconclusive; TexasRed fluor: 8.1%

How did O=C(/C=C/c1ccc(F)cc1)c1ccc(N2CCOCC2)cc1 do in these assays?
TRb-SRC2 inh: 4.1%; Tau fibril ThT: inconclusive; Tau fluor cs: -20.1%; GoLoco inh red: -4.5%; Tau FP inhib: -11.8%; TexasRed fluor: -0.6%

How did NNc1nc2c(F)cccc2s1 do in these assays?
TRb-SRC2 inh: 7.2%; Tau fibril ThT: 15.8µM*; Tau fluor cs: 17.8µM*[quencher]; GoLoco inh red: -12.3%; Tau FP inhib: inconclusive; TexasRed fluor: -21.9%

How did COc1ccc(Nc2cc(C)c3cc(NC(=O)Cc4ccc(Cl)cc4)ccc3n2)cc1 do in these assays?
TRb-SRC2 inh: 7.6%; Tau fibril ThT: 11.2µM*; Tau fluor cs: 5.01µM*[quencher]; Tau FP inhib: -12.5%; TexasRed fluor: -1.1%

Results for COc1cc(O)c2c(=O)cc(-c3ccccc3)oc2c1 ?
TRb-SRC2 inh: 4.1%; Tau fibril ThT: inconclusive; Tau fluor cs: -16.1%; GoLoco inh red: 6.4%; Tau FP inhib: -13.2%; TexasRed fluor: -1.3%

What do the screens show for `O=C(CNC(=O)c1ccccc1)NC1(C(=O)NC2CCCC2)CCCCC1`?
TRb-SRC2 inh: 1.0%; Tau fibril ThT: -10.6%; Tau fluor cs: 2.82µM*[quencher]; Tau FP inhib: inconclusive; TexasRed fluor: 2.6%

What do the screens show for `Cc1[nH][nH]c(=O)c1N=Nc1ccccc1C#N`?
TRb-SRC2 inh: -2.1%; Tau fibril ThT: inconclusive; Tau fluor cs: -19.5%; GoLoco inh red: -1.7%; Tau FP inhib: 6.2%; TexasRed fluor: -4.5%

Results for COc1ccc(Nc2nc(-c3cccs3)cs2)cc1 ?
TRb-SRC2 inh: -6.8%; Tau fibril ThT: inconclusive; Tau fluor cs: inconclusive; GoLoco inh red: 3.5%; Tau FP inhib: 4.0%; TexasRed fluor: -1.6%

How did Cc1ccc(NC(=O)C2CCC(CNS(=O)(=O)c3ccc4c(c3)C(C)(C)C(=O)N4C)CC2)cc1 (stereo not drawn) do in these assays?
TRb-SRC2 inh: 5.0%; Tau fibril ThT: 5.5%; Tau fluor cs: 4.8%; Tau FP inhib: 7.1%; TexasRed fluor: -2.8%

What do the screens show for `Oc1ccc(Nc2nc(-c3cccs3)cs2)cc1`?
TRb-SRC2 inh: -0.6%; Tau fibril ThT: inconclusive; Tau fluor cs: 11.2µM*[quencher]; GoLoco inh red: 11.4%; Tau FP inhib: 2.1%; TexasRed fluor: 2.9%

How did Oc1[nH]c2ccccc2c1C=Nc1ccc2c(c1)OCO2 do in these assays?
TRb-SRC2 inh: 1.6%; Tau fibril ThT: 7.94µM*; Tau fluor cs: inconclusive; GoLoco inh red: -7.3%; Tau FP inhib: 12.4%; TexasRed fluor: -8.5%

How did COc1ccc(OC)c(-c2c3cc(O)c(=O)cc-3oc3cc(O)c(O)cc23)c1 do in these assays?
TRb-SRC2 inh: 25.1µM*; Tau fibril ThT: 3.16µM*; Tau fluor cs: inconclusive; GoLoco inh red: 10µM*; Tau FP inhib: 15.8µM*; TexasRed fluor: 44.7µM*[fluorescent]

What do the screens show for `O=C(/C(=N/O)n1cncn1)c1ccccc1Cl`?
TRb-SRC2 inh: -3.7%; Tau fibril ThT: 7.9%; Tau fluor cs: 6.6%; GoLoco inh red: 1.7%; Tau FP inhib: -3.6%; TexasRed fluor: -0.2%

Results for COc1cccc(C(=O)Nc2ccc3nc(N4CCN(c5ncccn5)CC4)cc(C)c3c2)c1OC ?
TRb-SRC2 inh: -14.6%; Tau fibril ThT: 8.91µM*; Tau fluor cs: -29.6%; GoLoco inh red: 1.5%; Tau FP inhib: 8.7%; TexasRed fluor: -2.2%

Results for CCOc1cc(/C=N/NC(=O)c2cccs2)cc([N+](=O)[O-])c1O ?
TRb-SRC2 inh: -4.9%; Tau fibril ThT: 10µM*; Tau fluor cs: inconclusive; GoLoco inh red: 5.8%; Tau FP inhib: 3.1%; TexasRed fluor: -11.8%

Results for O=C(OC1CCCCC1)c1ccc2c(c1)C1C=CCC1C(C(=O)O)N2 (stereo not drawn) ?
TRb-SRC2 inh: -5.5%; Tau fibril ThT: inconclusive; Tau fluor cs: -20.9%; GoLoco inh red: 15.4%; Tau FP inhib: -1.8%; TexasRed fluor: inconclusive

What do the screens show for `O=C(N/N=C/c1nn(-c2ccccc2)cc1-c1ccc(Cl)cc1)c1ccncc1`?
TRb-SRC2 inh: -1.1%; Tau fibril ThT: 3.9%; Tau fluor cs: -2.9%; GoLoco inh red: 7.2%; Tau FP inhib: 5.8%; TexasRed fluor: -0.4%

What do the screens show for `CCCOc1ccc(-c2nc(-c3ccc([N+](=O)[O-])cc3)cs2)cc1`?
TRb-SRC2 inh: 5.0%; Tau fibril ThT: inconclusive; Tau fluor cs: inconclusive; GoLoco inh red: 4.1%; Tau FP inhib: -6.2%; TexasRed fluor: 5.2%

How did N#C/C(=C/c1ccc([N+](=O)[O-])cc1)C(=O)Nc1ccccc1O do in these assays?
TRb-SRC2 inh: -14.2%; Tau fibril ThT: inconclusive; Tau fluor cs: -21.4%; GoLoco inh red: 10.3%; Tau FP inhib: -0.7%; TexasRed fluor: 0.4%

What do the screens show for `O=S(=O)(NCCc1csc(-c2cccnc2)n1)c1cccs1`?
TRb-SRC2 inh: 6.6%; Tau fibril ThT: -19.6%; Tau fluor cs: -9.1%; GoLoco inh red: 5.2%; Tau FP inhib: -6.6%; TexasRed fluor: -0.2%

What do the screens show for `Cc1ccccc1-n1c(SCC(=O)c2cc(C)n(C)c2C)nnc1-c1cccnc1`?
TRb-SRC2 inh: 9.0%; Tau fibril ThT: -14.0%; Tau fluor cs: -11.8%; GoLoco inh red: 48.7%; Tau FP inhib: 4.5%; TexasRed fluor: 0.4%

Results for O=C(COc1ccc(F)cc1)Nc1ccc(Cl)c(-c2nc3ccccc3[nH]2)c1 ?
TRb-SRC2 inh: 4.9%; Tau fibril ThT: -2.0%; Tau fluor cs: inconclusive; Tau FP inhib: 28.2µM*; TexasRed fluor: 7.6%

Source: PubChem BioAssay
